Only some compounds are listed: those with a hit (about 3.1% of all), similar ones and a draw of the others.
MEKK2mut PB1 HTS = signal of MEK5 binding to mutant human MEKK2 PB1 domain; bead flow cytometry, Alexa488-MEK5 binding to MEKK2 mutant; 290,000 tested, 0.35% active; AID 1530; percent response, % at 10 µM; in the data active means percent response above about 24%, passing the limit was not always enough
MEKK2wt PB1 HTS = raises or lowers MEK5 binding to wildtype human MEKK2 PB1 domain | Q9Y2U5 | bead flow cytometry, Alexa488-MEK5 binding to MEKK2 WT; actives lie on both sides | binding response (% of control), % at 10 µM | 290,000 tested, 1.1% active; in the data active means binding response below about 67% or above about 130%
PREPL inh = inhibits the human prolyl oligopeptidase-like enzyme; 320,000 tested, 0.68% active; Q4J6C6; inhibition, % at 5.96 µM; recombinant PREPL, fluorescence polarization activity-based probe; in the data active means inhibition above about 43%;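 further: 0% = enzyme with DMSO and 100% = wells lacking enzyme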
ATG4B inhibitor = blocks human ATG4B protease cleavage of LC3 substrate; Q9Y4P1; inhibition, % at 8.33 µM; 340,000 tested, 0.51% active; ATG4B cleavage of LC3-PLA2, NBD-HPC fluorescence, 1 h; in the data active means inhibition above about 40%
Target sequence (Q9Y4P1 whole entry, looked up): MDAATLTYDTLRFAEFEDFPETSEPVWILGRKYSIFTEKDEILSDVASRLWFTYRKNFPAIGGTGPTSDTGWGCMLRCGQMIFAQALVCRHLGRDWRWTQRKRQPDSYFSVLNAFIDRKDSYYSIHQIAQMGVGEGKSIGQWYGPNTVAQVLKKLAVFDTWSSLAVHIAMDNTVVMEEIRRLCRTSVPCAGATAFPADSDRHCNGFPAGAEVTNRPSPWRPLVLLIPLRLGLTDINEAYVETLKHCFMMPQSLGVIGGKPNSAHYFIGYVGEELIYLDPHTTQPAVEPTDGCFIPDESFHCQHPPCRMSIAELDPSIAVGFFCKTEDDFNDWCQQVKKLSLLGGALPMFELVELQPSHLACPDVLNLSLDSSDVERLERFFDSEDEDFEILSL
UBC13 inh = inhibitors of human UBC13 polyubiquitin chain formation. P61088. 330,000 tested, 0.47% active. TR-FRET. inhibition, % at 20 µM. AID 485273; in the data active means inhibition above about 45%, passing the limit was not always enough
Target sequence (P61088 whole entry, looked up): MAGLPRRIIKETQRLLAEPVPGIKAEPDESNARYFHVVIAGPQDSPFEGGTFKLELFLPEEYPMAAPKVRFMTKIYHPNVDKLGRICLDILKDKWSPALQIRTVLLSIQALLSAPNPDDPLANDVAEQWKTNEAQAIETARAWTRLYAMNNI
MEKK3 PB1 HTS = modulators (inhibitors or enhancers) of MEK5 binding to human MEKK3 PB1 domain. 290,000 tested, 1.4% active. binding response (% of control), % at 10 µM. AID 1529. bead-based flow cytometry, Alexa488-MEK5 binding to MEKK3; actives lie on both sides; 0 = blocked by unlabeled MEK5, 100 = vehicle. Q99759;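 active means binding response more than 3 SD above or below the average of its plate-row segment, actives on both sides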;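 further: Alexa488 bead fluorescence after subtracting the streptavidin-only scavenger bead signal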
MEKK2wt confirm = raises or lowers MEK5 binding to wildtype human MEKK2, retest. shares compounds with MEKK3 PB1 HTS. bead flow cytometry, Alexa488-MEK5 binding to MEKK2 WT; actives lie on both sides. binding response (% of control), % at 10 µM. 5,900 tested, 2.4% active; in the data active means binding response below about 16% or above about 210%; inactive means in between
MEKK2mut confirm = signal of MEK5 binding to mutant human MEKK2, retest; 5,900 tested, 2% active; shares compounds with MEKK3 PB1 HTS; percent response, % at 10 µM; bead flow cytometry, Alexa488-MEK5 binding to MEKK2 mutant; in the data active means percent response mostly above about 71%, no sharp cut-off; inactive means mostly below about 38%;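 further: higher means compound restores mutant binding toward wildtype level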
MEKK3 confirm = MEKK3-MEK5 PB1 inhibition, single concentration confirmation. shares compounds with MEKK3 PB1 HTS. bead flow cytometry, Alexa488-MEK5 binding to MEKK3; hits give low values. binding response (% of control), % at 10 µM. 5,900 tested, 1.8% active. AID 1894;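 active means binding response below 72% of control, or above a set upper limit, though filed actives all read lower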;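 further: 100% = DMSO only wells and 0% = binding blocked by excess unlabeled MEK5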
Active calls of the source: *; / = not tested or not shown; ! = repeats disagree; [ ] = another dose, or the depositor's remark.

SMILES	MEKK2mut PB1 HTS	MEKK2wt PB1 HTS	PREPL inh	ATG4B inhibitor	UBC13 inh	MEKK3 PB1 HTS	MEKK2wt confirm	MEKK2mut confirm	MEKK3 confirm
COC(=O)CCC(=O)N1CCCC(N2CCN(c3cccc(C(F)(F)F)c3)CC2)C1 (stereo unspecified)	-14	19*[inhibitor]	-2	-1	11	37*[inhibitor]	100	4	103
Clc1ccc(OCCOCCN2CCc3ccccc3C2)c(Cl)c1	26	123	19	10	27	104	/	/	/
COC(=O)Cc1cc(=O)n(-c2nc3ccccc3[nH]2)[nH]1	-4	80	7	-7	-34	73*[inhibitor]	98	0	101
CCOC(=O)C1CCN(C(=S)Nc2ccc(CC)cc2)CC1	-12	76	15	8	5	78	/	/	/
O=C(CCCN1C(=O)c2cccnc2C1=O)Nc1ccc(Br)cc1	-1	101	16	-6	5	102	/	/	/
COc1cc(C(=O)NCCNc2nc3ccc(C)cc3cc2C#N)cc(OC)c1OC	0	102	7	-8	5	99	/	/	/
Cc1ccc(OCC(=O)NCCCNC(=O)c2ccccn2)cc1C	0	98	-9	9	8	99	/	/	/
O=C(O)CCNC(=O)/C(=C\C=C\c1ccccc1)NC(=O)c1ccccc1	35	125	-2	4	-7	134*	98	-8	99
CC(OC(=O)c1ccco1)C(=O)NCc1ccc2c(c1)OCO2 (stereo unspecified)	3	105	-3	-1	0	101	/	/	/
Cc1ccc(S(=O)(=O)N2CCCCC2)cc1NC(=O)C1CCC1	/	/	10	-7	7	/	/	/	/
CCn1c(CCNC(=O)c2cccs2)nnc1SCC(=O)NC1CCCCC1	-41	0.0*[inhibitor]	2	-3	4	1.0*[inhibitor]	94	-8	96
COc1ccc(/C=C\c2onc(C)c2S(=O)(=O)N2CCC(C(=O)NCc3ccco3)CC2)cc1	31	115	1	1	-7	130*	107	5	106
CN1CCN(c2ccc(Cl)cc2NC(=O)/C=C/c2ccc(F)cc2)CC1	51*	195*	-1	-19	18	108	185	60	109
Cc1ccc2c(c1)N(C(C)C(=O)NCc1cccs1)C(=O)CO2 (stereo unspecified)	7	107	6	1	-6	104	/	/	/
CC(=O)OCCCNc1cc(Sc2ccc(Cl)cc2)c2nonc2c1[N+](=O)[O-]	0	104	6	5	/	132*	95	0	95
Nc1nonc1C(=O)NCCNCc1ccccc1OCc1ccc(F)cc1	17	153*	-56	5	4	107	118	5	102
O=C(NCc1ccccc1)C(=O)NCC1OCCN1C(=O)c1cccs1 (stereo unspecified)	0	103	6	7	-4	132*	99	0	102
Cc1ccccc1S(=O)(=O)c1cc(C#N)c(=O)[nH]c1N	-13	74	2	1	17	69*[inhibitor]	102	-1	101
Cc1ccc(-n2cc(CNCCCn3ccnc3C)c(-c3ccc(F)cc3)n2)cc1	178*	306*	13	1	27	115	204	77*	116
CSc1nc(NCCCN(C)C)c2c3c(sc2n1)CN(C)CC3	30*	138*	/	/	25	100	120	34	106
COc1ccc(-c2oc3cc(OC(C)=O)cc(OC(C)=O)c3c(=O)c2OC)cc1	/	/	/	8	/	/	/	/	/
Fc1ccc(-[n+]2nc(Nc3ccccc3)sc2-c2c3ccccc3cc3ccccc23)cc1	31*	133	13	18	-8	105	172	50	105
CC(C)c1ccc2[nH]c(O)c(N=NC(=O)c3ccc(CSc4nncn4C)cc3)c2c1	5	96	1	-2	0	99	/	/	/
COc1cccc(C2CC(c3cccc(OC)c3)n3nc(N)nc3N2)c1 (stereo unspecified)	6	105	30	2	-1	106	/	/	/
Cc1cccc(C)c1Nc1ncnc(N)c1[N+](=O)[O-]	51*	119	0	-2	-2	117	107	11	104
SMILES	MEKK2mut PB1 HTS	MEKK2wt PB1 HTS	PREPL inh	ATG4B inhibitor	UBC13 inh	MEKK3 PB1 HTS	MEKK2wt confirm	MEKK2mut confirm	MEKK3 confirm
O=C(O)C1CCC(C(=O)O)SS1 (stereo unspecified)	/	/	/	-3	/	/	/	/	/
CCCCn1c(SCC(=O)Nc2cccc(OC)c2)nc2ccc(N3CCOCC3)cc2c1=O	-2	98	0	-2	25	100	/	/	/
O=C(N/N=C/c1ccc([N+](=O)[O-])cc1)c1cnccn1	-19	64	18	6	-16	66*[inhibitor]	96	-4	93
Cc1c(C(=O)N2CCOCC2)sc(NC(=O)C(C)C)c1C#N	7	103	19	-12	0	102	/	/	/
O=C(Cc1cccc2ccccc12)N/N=C/c1ccc(F)cc1	6	113	0	-9	-5	122*	95	2	96
O=C(Nc1ccc(S(=O)(=O)NC2=NCCCCC2)cc1)c1ccc(Cl)cc1Cl	/	/	-6	2	-9	/	/	/	/
Cn1c(N)c(C(=O)COC(=O)/C=C/c2cccc(Br)c2)c(=O)n(C)c1=O	/	/	38	-3	5	/	/	/	/
Cc1cc(N2CCN(C)CC2)ccc1NC(=O)c1cccc(S(=O)(=O)N2CCc3ccccc3C2)c1	5	195*	18	-1	33	105	126	8	98
Cc1ccc(CNC(=O)CN2C(C)CCCC2C)cc1 (stereo unspecified)	-15	62*[inhibitor]	10	-1	4	56*[inhibitor]	104	4	102
COc1cccc(OC)c1NC(=O)Cc1nn(C)c(=O)c2ccccc12	8	123	0	-11	9	125*	98	1	98
COc1ccc(-c2nn(-c3ccccc3)cc2CN(C)CCn2ccnc2C)c(F)c1	-37	57	23	3	1	44*[inhibitor]	90	-3	96
O=C(/C=C/c1ccc(Br)o1)NC(c1ccccc1)c1ccccc1	1	102	-5	-9	5	140*	97	-5	102
C=CCN1c2ccccc2[C@]23C[C@@H](C(=O)OC)N(C(=O)c4ccco4)C2=NC(C(=O)OC)=C(C(=O)OC)[C@H]13	2	145*	0	-4	-7	128*	95	-9	97

Compound activity (PubChem)
